Assay results from PubChem BioAssay AID777 (Sanford-Burnham Center for Chemical Genomics, 2007).
Screen size: about 96,000 compounds; about 19,000 (20%) were called active.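 How the source made its calls: active means blocking of liver enzyme CYP2C9 beyond about 50% at 5 µM (limit read from the data); inactive means the rest.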 Only a sample is shown.

target: Cytochrome P450 2C9 (Homo sapiens) (UniProt P11712); assay: blockers of cytochrome P450 2C9 activity – biochemical, luminescence, ADME assay, primary screen (AID 777); details: CYP2C9 Supersomes, luciferin-H conversion, at 5 µM, active compounds read high
Sequence (P11712 whole entry, looked up): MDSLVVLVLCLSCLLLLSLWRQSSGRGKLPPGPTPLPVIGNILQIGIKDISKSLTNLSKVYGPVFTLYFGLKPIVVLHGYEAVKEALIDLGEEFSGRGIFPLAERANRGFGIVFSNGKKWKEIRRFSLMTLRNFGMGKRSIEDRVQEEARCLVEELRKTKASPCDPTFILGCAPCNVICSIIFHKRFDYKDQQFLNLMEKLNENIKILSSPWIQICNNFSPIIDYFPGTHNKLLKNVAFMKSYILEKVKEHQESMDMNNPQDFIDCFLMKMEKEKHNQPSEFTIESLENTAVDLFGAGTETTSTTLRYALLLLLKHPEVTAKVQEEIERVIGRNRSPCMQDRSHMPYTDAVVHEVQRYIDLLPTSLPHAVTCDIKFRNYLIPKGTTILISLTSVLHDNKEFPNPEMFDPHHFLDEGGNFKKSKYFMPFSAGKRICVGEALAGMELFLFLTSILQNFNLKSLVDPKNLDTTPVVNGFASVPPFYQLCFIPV

inhibition, active:
CC(c1ccco1)N(C(=O)c1ccc(S(=O)(=O)N2CCCCC2)cc1)c1ccccn1 (centres undefined) 56.9%
CCCc1[nH]nc2c1C(c1c(C)nn(-c3ccccc3)c1Cl)C(C#N)=C(N)O2 (centres undefined) 52.8%
CCn1c(Cc2cccs2)nnc1SCC(=O)c1ccc(C)cc1 78.7%
CC(=O)Cc1nsc(NC(=O)c2ccc(COc3ccc(C)cc3)o2)n1 64.4%
CCCc1nc2sc3c(c2c(=O)n1NC(=O)CCCl)CCCC3 85%
C=CCNC(=O)c1sc(SC)cc1-c1ccc(Cl)cc1 64%
CC(=O)Nc1ccc(S(=O)(=O)Nc2ccc(N3CCOCC3)c(F)c2)cc1 50%
Cc1onc(-c2ccccc2)c1C(=O)Nc1ccccc1C#N 62.8%
O=C1Nc2cc(Cl)c(Cl)cc2N(O)N1c1cc(Cl)cc(Cl)c1 89.3%
O=C(NC(Nc1nc2ccc([N+](=O)[O-])cc2s1)(C(F)(F)F)C(F)(F)F)c1ccccc1 97.4%
CC1(C)Cc2c(C#N)c(SCc3nc4ccccc4[nH]3)nc(N3CCOCC3)c2CO1 96.2%
O=c1c2ccccc2nc2n1C1(CCCCC1)Cc1ccccc1-2 87.7%
O=C(Nc1nnc(SCc2ccc(Cl)cc2Cl)s1)C1COc2ccccc2O1 (centres undefined) 67.2%
COc1ccc(C(c2nnnn2Cc2cccs2)N2CCN(c3ccccc3)CC2)cc1OC (centres undefined) 61.5%
O=C(Nc1ccccc1)O/N=C1\CCCCC1c1ccc([N+](=O)[O-])cc1[N+](=O)[O-] (centres undefined) 63.3%
Cc1ccc(SCC(=O)c2sc(-c3ccccc3)nc2C)cc1 83.6%
Cc1nc(NC(=O)CN(C)S(=O)(=O)c2ccc(Cl)cc2)sc1C 61.3%
COC(=O)c1ccc(NC(=O)c2ccccc2NS(=O)(=O)c2ccccc2)cc1 96.1%

inhibition, inactive:
O=C(CNC(=O)c1ccco1)OCC(=O)c1ccccc1 -2.5%
CC(Oc1ccc(Cl)cc1)C(=O)OCC(=O)Nc1ncc(Cl)cc1Cl (centres undefined) -20.7%
Cc1nnc(OCC(=O)NCCC2=CCCCC2)c2ccccc12 -29.1%
COc1cc2[nH]c(=S)n(CCN3CCCCC3C)c(=O)c2cc1OC (centres undefined) 23.6%
CCOC(=O)CSc1ncc(-c2cccc(Cl)c2)cn1 14.2%
Cc1ccccc1OCC(=O)NCC(=O)OCC(=O)c1ccc2ccccc2c1 -61.4%
Fc1ccccc1C(c1nnnn1Cc1ccc2c(c1)OCO2)N1CCN(Cc2ccccc2)CC1 (centres undefined) 45.6%
O=C(COc1ccc2c(C(F)(F)F)cc(=O)oc2c1)Nc1ccc2c(c1)OCCO2 22.6%
CCn1c(CNc2ccc(OC)cc2)nnc1SCC(=O)c1ccc(OC)cc1 25.4%
COc1ccc(OCC(=O)OCCN(C)C)cc1 -12.1%
COc1ccc(C(=O)Nc2nc(-c3ccc(OC)cc3)c(-c3ccc([N+](=O)[O-])cc3)s2)cc1 19.7%
COC(=O)c1ccccc1NC(=O)c1cncc(Br)c1 -3.1%
C/C(=N\NC(=O)c1ccccc1C)c1ccc(N2CCOCC2)cc1 -40.9%
CC(C)NC(=O)CSc1nnc(COc2ccccc2Cl)o1 -39.2%
O=C(NCc1ccco1)C1CCCN(S(=O)(=O)c2cnc[nH]2)C1 (centres undefined) 27.3%
CCOC(=O)C1=C(CSc2nnnn2C)N(C)C(=O)NC1c1ccccc1 (centres undefined) -20.4%
COc1ccc(OCC(=O)N2CCN(C(=O)COc3ccccc3)CC2)cc1 -2.8%
Cc1noc(C)c1C(=O)N1CCOCC1 -7.1%
COc1ccc2c(c1)SC(C)CC2=O (centres undefined) 12.7%
O=C(c1ccc(F)cc1)c1c[nH]c(C(=O)NCc2cccnc2)c1 45.9%
O=C(NC1CCCCC1)c1ccc(CNc2c(N3CCOCC3)c(=O)c2=O)cc1 -23.2%
Cc1nc(N2CCCC2C(=O)O)c2oc3ccccc3c2n1 (centres undefined) -6.6%
CCOc1ccc(NC(=O)N2CCN(CC)CC2)cc1 -0.2%
O=C(Nc1nnc(-c2ccc(Cl)cc2)o1)c1ccccc1Br 26%
COc1cc2ccccc2cc1C(=O)Nc1ccc(S(=O)(=O)Nc2cc(C)on2)cc1 3.1%
Cc1cc(-c2ccccc2)n2nc(C)c(-c3ccccc3)c2n1 -9.3%
CCN(CC)Cc1c(C(=O)OC)nnn1-c1nonc1N -22.1%
COc1cccc(N=c2oc3c(C)ncc(CO)c3cc2C(N)=O)c1 11.4%
CC(C)C(C(=O)NC1CCCCC1)N(CC1CCCO1)C(=O)CNS(=O)(=O)c1ccc(F)cc1 (centres undefined) -3.2%
COc1cccc(OCC(O)CN2CCN(CCO)CC2)c1 (centres undefined) -2.9%
CCn1nc(NC(=O)c2ccco2)c2cc3ccc(C)cc3nc21 19.8%
Brc1cnc(N2CCCC2)nc1N1CCCCC1 -15.1%
O=C(Nc1cccc(OCC(=O)N2CCOCC2)c1)C1CCCCC1 -6.8%
O=C(Oc1ccccc1)Oc1ccc2c(c1)oc(=O)c1ccccc12 -55.2%
CCCCCCC(=O)Nc1nc(C)c(-c2csc(Nc3cc(Cl)ccc3OC)n2)s1 14.8%
Cn1sc(NC(=O)c2ccccc2)nc1=O 19.9%
Cc1ccc(C2CC(c3cccc(C)c3)n3nc(N)nc3N2)cc1 (centres undefined) 11.1%
COc1ccccc1Nc1ncc(C(C)=O)c(C)n1 18.7%
C/C(=N/NC(=O)c1ccc(NC(=O)c2ccc(F)cc2)cc1)c1ccccc1 3.1%
CC(C)c1nc2oc3c(N4CCN(C)CC4)ncnc3c2c2c1CCC2 24%
CCOC(=O)Nc1ccc2c(c1)N(C(=O)CN1CCN3CCCC3C1)c1ccccc1CC2 (centres undefined) 0.1%
CCC(=NC1CC(C)(C)NC(C)(C)C1)C1=C(O)CC(C)(C)CC1=O 13.4%
CCOc1ccc2[nH]c(=O)c(C(c3nnnn3CCOC)N3CCOCC3)cc2c1 (centres undefined) 6.5%
Cc1nnc(SCc2nc3ccccc3nc2C)s1 -5.7%
CCc1ccc(-c2cc(C(=O)NCc3ccco3)c3ccccc3n2)s1 39.4%
CC(C)C(c1nnnn1C1CCCC1)N1CCN(c2ccccc2F)CC1 (centres undefined) 8.2%
Fc1cnc(N2CCOCC2)nc1NCc1ccccc1 -1.5%
Clc1ccc(CSc2nnc(/C=C/c3ccccc3)o2)c(Cl)c1 49.9%
COc1ccccc1CNC(=O)CCCn1c(=O)c2ccccc2n(CC(=O)NC2CCCC2)c1=O 44.7%
CCSc1nnc(-c2cc3c(s2)-c2ccccc2CC3)o1 -16.8%
Cc1cc(N2CCCC2=O)cc(C)c1S(N)(=O)=O -21.5%
O=c1cc(N2CCN(Cc3ccccc3)CC2)c(-c2ccccc2)n[nH]1 13.5%
c1csc(CN2CCN(Cc3cccs3)C2c2cccs2)c1 -9%
COc1ccc(OC)c(CNC(=O)C2CCCN(c3nc4ccccc4o3)C2)c1 (centres undefined) 44.8%
CCc1nnc(NC(=O)CSc2nc3c(c(=O)n2-c2ccccc2OC)SCC3)s1 7.3%
CN(C)/C=C(\C#N)C(=O)c1cccnc1Oc1cccc(F)c1 12.2%
COc1cc(/C=C2\SC(=S)N(Nc3ncc(C(F)(F)F)cc3Cl)C2=O)cc(OC)c1OC 4.4%
COCCOCCn1cnc2ccccc21 0%
COc1ccccc1CNS(=O)(=O)c1ccc(C)cc1 -159%
Cc1ccc(C)n1-c1ccncc1 40.5%
CC(CC(=O)Nc1cc(C(F)(F)F)ccc1Cl)c1ccccc1 (centres undefined) -141%
CCc1ccccc1NC(=O)CN(C)S(=O)(=O)c1ccc2c(c1)c(=O)n(C)c(=O)n2C -17.2%
Cc1cccc(NC(=O)c2ccc(OCC(=O)NCc3ccccc3)cc2)c1C -9.9%
Cc1ccc(SCc2cc(=O)[nH]c(N3CCCCC3)n2)cc1 14.9%
O=C1CCN(C(=O)Nc2ccccc2)N1 -2.1%
COc1ccc(Cc2nnc(NC(=O)Cc3cccs3)s2)cc1 24.4%
Cc1ccc(-c2nnc(-n3nnc4ccccc43)c3ccccc23)cc1 8.4%
COc1cccc(N2CCN(C3CC(=O)N(c4ccc(Cl)cc4)C3=O)CC2)c1 (centres undefined) 11.2%
O=C(Cc1c(O)c2ccccc2[nH]c1=O)NCc1ccccc1 9.8%
CN(C(=O)CSc1nnc(N)s1)c1c(N)n(Cc2ccccc2)c(=O)[nH]c1=O -12.4%
CC(=O)OC(C(=O)NCCc1ccccc1)c1cccnc1 (centres undefined) -7.6%
COc1ccc(-c2nnn(CC(=O)N(CCO)C(C(=O)NC3CCCC3)c3ccc(F)cc3)n2)cc1 (centres undefined) -3.9%
Cc1ccc(S(=O)(=O)N2C3C=CC(C3)C2C(=O)O)cc1 (centres undefined) -4.8%
O=C(Nc1cccc2ccccc12)N1CCN(Cc2ccc3c(c2)OCO3)CC1 38.9%
COc1ccc2c(c1OC)C(=O)OC2Nc1nc(-c2ccccc2)cs1 (centres undefined) 8.8%
Cc1ccc(S(=O)(=O)N2CCCC2CO)cc1 (centres undefined) -37%
CC(=O)Nc1ccc(NC(=O)CN2CCCC(C)C2)c(Cl)c1 (centres undefined) 18.3%
N#CC1=C(N)OC2=C(C(=O)CCC2)C1C1CC=CCC1 (centres undefined) 37.1%
O=c1c2c(nc3nc[nH]n13)CCC2 -10.5%
CCOc1ccc(NC(=O)N(CC(C)C)CC(C)C)cc1 6.8%
CCOC(=O)COc1ccc(Cl)cc1C1NC(=O)NC(C)=C1C(C)=O (centres undefined) 44.9%
